Experiment [1] is described as follows: NCI Yeast Anticancer Drug Screen. Data for the rad50 strain (AID 155).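 Also: 0% = growth of vehicle-only cultures of the same strain.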 The settings on record: S. cerevisiae rad50 strain growth inhibition; at 50.0 µM; hits give high values. An outline of the steps:
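Yeast carrying a defined DNA repair defect were exposed to test compounds, and growth was compared with vehicle-treated controls to give percent inhibition.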

A short description of experiment [2]: NCI Yeast Anticancer Drug Screen. Data for the mec2-1 strain (AID 157). The following applies: S. cerevisiae mec2-1 strain, at 50.0 µM, hits give high values. An outline of the steps:
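Vehicle-treated cultures served as reference for growth inhibition of compound-exposed mec2-1 yeast.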

The nature of experiment [3]: NCI Yeast Anticancer Drug Screen. Data for the sgs1 mgt1 strain (AID 161).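 Also: 0% = growth of cultures given vehicle only.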 The following applies: S. cerevisiae sgs1 mgt1 strain, at 50.0 µM, hits give high values. In outline: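 Genetically altered yeast, compound exposure, growth inhibition relative to vehicle.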
A short description of experiment [4]: NCI Yeast Anticancer Drug Screen. Data for the cln2 rad14 strain (AID 165).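 Also: 0% = growth equal to vehicle treated cultures.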 The settings on record: S. cerevisiae cln2 rad14 strain, at 50.0 µM, hits give high values. An outline of the steps:
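Each compound was tested on cln2 rad14 yeast. Inhibition of growth was calculated against vehicle-exposed controls.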

A short description of experiment [5]: NCI Yeast Anticancer Drug Screen. Data for the bub3 strain (AID 167). The settings on record: S. cerevisiae bub3 mutant strain, at 50.0 µM, hits give high values. An outline of the steps:
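Compounds were applied to a genetically altered yeast strain carrying a cell-cycle control defect. Growth inhibition was scored against vehicle-treated controls.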

Experiment [6] in a line: NCI Yeast Anticancer Drug Screen. Data for the mlh1 rad18 strain (AID 175). The following applies: S. cerevisiae mlh1 rad18 strain growth inhibition; at 50.0 µM; hits give high values. In outline: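 Vehicle-treated cultures served as the reference for growth inhibition in a yeast strain carrying DNA damage repair alterations exposed to each compound.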

The panel holds about 79,000 compounds, 15% with a hit somewhere; the sample as a whole holds those more often. Values without a mark were called inactive. Active and inactive are the calls of the source. Rule as the data show it: active = growth inhibition above about 70%; inactive = the rest.

As for `CC1CCC(=O)NCCCCC(=O)N1` (stereo unspecified), the growth inhibition in experiment [1] is 22.9%; in experiment [2], 1.85%; in experiment [3], 25.3%; in experiment [4], 15.6%; in experiment [5], 3.45%; in experiment [6], 26.6%.

Consider `O=C(COCC(=O)N/N=C/c1ccc(Cl)cc1Cl)N/N=C\c1cc(Cl)cc(Cl)c1`, for which the growth inhibition in experiment [1] was -21.1%; in experiment [2], -1.65%; in experiment [3], 0.75%; in experiment [4], 37.2%; in experiment [5] it was -1%; in experiment [6], -12.2%.

For `O=C1C=C(c2ccccc2)C(=O)C(c2ccccc2)=C1c1ccccc1`, the growth inhibition is 73.2% (active) in experiment [1]; 88.2% (active) in experiment [2]; 88.8% (active) in experiment [3]; 80% (active) in experiment [4]; 78.2% (active) in experiment [5]; 89.6% (active) in experiment [6].

As for `Nc1nc2nc(N=Nc3ccccc3)[nH]c2c(=O)[nH]1`, the growth inhibition in experiment [1] is 21.5%; in experiment [2] it was -1.9%; in experiment [3], 8.3%; in experiment [4], 9.25%; in experiment [5] it was 5.45%; in experiment [6], 8.9%.

For `Cc1ccccc1NC(=O)c1ccccc1`, the growth inhibition in experiment [1] was 1.35%; in experiment [2], 2.3%; in experiment [3], -5.6%; in experiment [4], -14.7%; in experiment [5] it was 5.85%; in experiment [6], 3.1%.

Consider `COC(=O)C1CCC=CC1OC(C)=O` (stereo unspecified), for which the growth inhibition is 1.65% in experiment [1]; -12.6% in experiment [2]; 2.6% in experiment [3]; 4.45% in experiment [4]; 5.25% in experiment [5]; 3.2% in experiment [6].

For `O=C(NCCc1[nH]nc2c1C(=O)C=C(Nc1ccccc1)C2=O)OCc1ccccc1`, the growth inhibition in experiment [1] is -29.7%; in experiment [2], -15.8%; in experiment [3], -32.4%; in experiment [4], -21.9%; in experiment [5], -29.1%; in experiment [6], -52.8%.

Turning to `Brc1cc2c(cc1C1SCCS1)OCO2`, the growth inhibition was 49.5% in experiment [1]; 20.4% in experiment [2]; 58.5% in experiment [3]; 18.6% in experiment [4]; 28.3% in experiment [5]; 34.6% in experiment [6].

For `COc1ccc2c(cnc3c4cc(OC)c(OC)cc4ccc23)c1`, the growth inhibition in experiment [1] is 15.2%; in experiment [2], -0.85%; in experiment [3], 4.05%; in experiment [4], -4.9%; in experiment [5] it was 24.9%; in experiment [6] it was 3.6%.

As to `O=c1c(CN(CCO)CCO)c(-c2ccccc2)sc2ccccc12`, the growth inhibition is -3.45% in experiment [1]; -24.6% in experiment [2]; -28.1% in experiment [3]; 13.1% in experiment [4]; -13.8% in experiment [5]; 14.7% in experiment [6].

In the case of `N#CC(NCc1ccccc1)c1ccccc1` (stereo unspecified), the growth inhibition in experiment [1] is 67.7%; in experiment [2], 43%; in experiment [3] it was 14.3%; in experiment [4], -17.1%; in experiment [5], 22.2%; in experiment [6], 19.8%.

As to `CNC(=O)c1ccccc1C`, the growth inhibition in experiment [1] was -1.15%; in experiment [2], -6%; in experiment [3], -6.9%; in experiment [4] it was -33.3%; in experiment [5], 6.55%; in experiment [6], 0.35%.

For `c1ccc2c(c1)C1CC3N=NC1C23` (stereo unspecified), the growth inhibition is 3.3% in experiment [1]; -1.35% in experiment [2]; -10.5% in experiment [3]; -20.1% in experiment [4]; 3.8% in experiment [5]; -3.95% in experiment [6].

For `CCCCCCCCCCCCCCCCCCCCCCCCCCCCCCCCCCCCSC(=N)N`, the growth inhibition in experiment [1] is 8.25%; in experiment [2], 0.45%; in experiment [3], 3.8%; in experiment [4], -7.05%; in experiment [5], -0.25%; in experiment [6], 12.8%.

For the compound `O=C(c1cccs1)c1cccs1`, the growth inhibition was -6.4% in experiment [1]; -12.9% in experiment [2]; -17.6% in experiment [3]; -67% in experiment [4]; 8.3% in experiment [5]; -8.45% in experiment [6].

As for `Cc1ccc(S(=O)(=O)N/N=C2\CCC3(C)C(CCC4C3CCC3(C)C(C(C)CCCC(C)C)CCC43)C2)cc1` (stereo unspecified), the growth inhibition was 42.3% in experiment [1]; 17.8% in experiment [2]; 35.3% in experiment [3]; 27.6% in experiment [4]; -4% in experiment [5]; 33.9% in experiment [6].

In the case of `CCN(CCO)CC(=O)c1cc(Cl)ccc1OC`, the growth inhibition is -3.85% in experiment [1]; 13.6% in experiment [2]; 16.2% in experiment [3]; -37% in experiment [4]; 6.55% in experiment [5]; 19.4% in experiment [6].

For `CC1c2ccccc2CC(CCN(C)C)c2ccccc21` (stereo unspecified), the growth inhibition in experiment [1] was 8.1%; in experiment [2], -12.8%; in experiment [3] it was 34%; in experiment [4], 13.4%; in experiment [5] it was 28.6%; in experiment [6] it was -20.3%.

Consider `CC1C2=C(CCCC2=O)O/C1=N\O` (stereo unspecified), for which the growth inhibition is 11.4% in experiment [1]; -6.85% in experiment [2]; -0.85% in experiment [3]; -24.9% in experiment [4]; 6.7% in experiment [5]; 12.2% in experiment [6].

Regarding `O=C(O)c1cscc1Cc1ccccc1`, the growth inhibition was 0.9% in experiment [1]; -2.25% in experiment [2]; -1.7% in experiment [3]; -21.1% in experiment [4]; -20.8% in experiment [5]; 5.45% in experiment [6].

With `CCOc1ccccc1OCC`, the growth inhibition in experiment [1] was 25.1%; in experiment [2], -27.2%; in experiment [3], -25.9%; in experiment [4], 12.3%; in experiment [5] it was -11.2%; in experiment [6], 21.2%.

These data come from PubChem BioAssay (NCI).
